Hits are enriched below; roughly 21% of the tested compounds scored in any of these assays.
Pf growth 48h – inhibits P. falciparum growth in the first generation, 48 h. P. falciparum luciferase growth in erythrocytes, 48 h. Potency, µM (highest dose often 28.7 µM), usual class: inhibitors. hit rate 5.9% among 310,000
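A one-generation exposure of luciferase-tagged malaria parasites in RPMI 1640/Albumax erythrocyte culture, 37 C and 5% CO2. Inhibition is inferred from decreased luminescence after adding detection reagent.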
Shiga toxin inh – blocks Shiga toxin action in Vero cells | inhibition, % at 38.7 µM | Vero cells, Shiga toxin protein synthesis inhibition reporter | hit rate 9.2% among 290,000; in the data active = inhibition mostly above about 28%, no sharp cut-off; inactive = mostly below about 43%
Pf growth 96h – inhibits malaria parasite growth, 96 h | Potency, µM (highest dose often 28.7 µM), usual class: inhibitors | P. falciparum luciferase reporter growth, 96 h | hit rate 6.9% among 320,000 | AID 504834
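Plates of compound plus infected erythrocytes (2% hematocrit, 0.05% parasitemia final) incubate 96 hours, 37 C, 5% CO2. Detection reagent added; reduced luminescence from the parasites' luciferase reporter flags inhibition.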
CHX counter – counter-screen for Shiga toxin inhibitors: cycloheximide protein synthesis inhibition. hit rate 12% among 300,000. cell reporter, cycloheximide protein synthesis inhibition counterscreen. AID 2314. max response, %; in the data active = max response mostly above about 13%, no sharp cut-off; inactive = mostly below about 14%; note: read at 38.3 µM for the half of the compounds with a filed dose
AMA1 RON2 block – disrupts binding of P. falciparum AMA1 to RON2 | AlphaScreen AMA1-biotinylated RON2 peptide binding | Potency, µM (top dose mostly 58.2 µM), most hits filed as inhibitors | hit rate 0.2% among 360,000 | AID 720542; note: nearly all actives have a fitted effect of over 45% in size
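AMA1 (3D7) with his tag at 25 nM final met compounds first, then biotinylated RON2 peptide at 25 nM; detection used donor plus acceptor beads, 10 µg/mL apiece, read by AlphaScreen after 30 min at room temperature.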
HCV inhibitor – inhibitors of hepatitis C virus infection; Huh7.5.1 HCVcc-Cre infection, luciferase reporter, 44 h; Potency, µM (doses to about 41.8 µM), usual class: inhibitors; hit rate 3.4% among 340,000
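Cells seeded at 1,000/well and cultured 4 h, then compounds added followed by HCVcc-Cre virus (~0.5 moi). After 44 h further culture, luciferase substrate was added, plates held 15 min at room temperature, and luminescence read for 15 sec.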
Large screens that a line does not name were inactive. Unless noted, calls come from the whole dose curve; as a rule, active = well fitted curve in the direction sought with a large enough effect; inconclusive = small, poorly fitted or top-dose-only effect, or another doubt; inactive = no such curve, though single readings can be large; an effect the other way counts as inactive or inconclusive.

Cc1ccc2c(c1)c1ncnc(N3CCOCC3)c1n2C	Pf growth 48h inconclusive, Shiga toxin inh 94, Pf growth 96h inconclusive, CHX counter 28, HCV inhibitor inconclusive
COc1ccccc1N(CC(=O)NCc1ccc2c(c1)OCO2)C(=O)CCC(=O)Nc1nccs1	Pf growth 48h inconclusive
Cc1cc(F)ccc1S(=O)(=O)N(CC(=O)N1CCOCC1)CC(=O)N1CCOCC1	none (no result: Pf growth 48h, Shiga toxin inh, Pf growth 96h, CHX counter)
CN(Cc1ccccc1)S(=O)(=O)c1ccc(Cl)c(C(=O)N2CCOCC2)c1	none (no result: Pf growth 48h, Shiga toxin inh, Pf growth 96h, CHX counter, HCV inhibitor)
COc1cccc(NC(=O)Nc2nnc([C@H]3C[C@H](O)[C@@H](CO)O3)s2)c1	none (no result: Pf growth 48h, Shiga toxin inh, Pf growth 96h, CHX counter, HCV inhibitor)
O=C(NC(=S)NCCc1ccccn1)c1ccccc1	Shiga toxin inh 95, CHX counter 58
O=C(Nc1nnc(-c2cccs2)s1)c1cccc(F)c1	Shiga toxin inh 59, CHX counter 19
COc1ccc2nc(SCC(=O)NC3CCCCC3)[nH]c2c1	none
CCCCNC(=O)c1nc(-c2cccnc2OC)oc1-c1ccc(Cl)cc1	none (no result: Pf growth 48h, Shiga toxin inh, Pf growth 96h, CHX counter, HCV inhibitor)
CN(C)Cc1nc2ccccc2c(=O)n1CC(=O)Nc1cccc(S(=O)(=O)N2CCOCC2)c1	HCV inhibitor inconclusive
Cc1cccc(-c2nc(NCCCN(C)C)c3ccccc3n2)c1	Pf growth 48h inconclusive, CHX counter 14.0
COc1ccc(-c2nn(-c3ccccc3)cc2/C=N/NS(=O)(=O)c2ccccc2)cc1	Pf growth 48h inconclusive, Pf growth 96h 12µM, HCV inhibitor inconclusive
CCOC(=O)[C@H]1[C@H]2COc3ccccc3[C@@H]2N2C(=O)CNC(=O)[C@@]12C	none (no result: Shiga toxin inh, CHX counter)
CCCNC(=O)c1[nH]c(C)c(C(C)=O)c1C	Pf growth 48h inconclusive
Cc1ccc(S(=O)(=O)NCCC2=CCCCC2)cc1C(N)=O	Pf growth 96h 10.4µM, HCV inhibitor inconclusive
O=C(CSc1nc2nn(-c3ccccc3)c(=O)c-2c2n1CCCCC2)Nc1ccc(OC(F)F)cc1	HCV inhibitor inconclusive (no result: Pf growth 48h, Shiga toxin inh, Pf growth 96h, CHX counter)
c1ccc(Cn2cc(-c3ccccc3)cn2)cc1	Pf growth 96h inconclusive (no result: Shiga toxin inh, CHX counter)
COc1nc(-c2ccc(Cl)cc2)nnc1C	CHX counter 14.9
Cc1nn(C)c(C)c1CN(C)C(=O)c1nn2c(c1Br)NC(c1cccs1)CC2C(F)(F)F (stereo not drawn)	Pf growth 48h inconclusive, Pf growth 96h 9.3µM
CCOC(=O)c1cnn2c(C(F)(F)F)cc(-c3ccccc3)nc12	HCV inhibitor inconclusive
Cc1nc(-c2ccc(NC(=O)Cc3ccccc3)cc2)cs1	Shiga toxin inh 87, CHX counter 43
C/C(=N\NC(=O)c1cc2ccccc2cc1O)c1ccc2c(c1)OCO2	Pf growth 48h 6.6µM, Pf growth 96h 5.2µM
NC(=O)C1=C[C@H](c2ccccc2)C[C@H](OCc2ccc(CO)cc2)O1	Shiga toxin inh 27, CHX counter 36
CC1C=Cc2ccccc2N1C(=O)c1ccccc1 (stereo not drawn)	Pf growth 48h inconclusive, Pf growth 96h inconclusive
O=C(CSc1nnc(-c2ccccc2F)n1C1CC1)N1CCCC1	none (no result: Pf growth 48h, Shiga toxin inh, Pf growth 96h, CHX counter, HCV inhibitor)
O=C(Nc1cccc(C(F)(F)F)c1)c1scc2c1OCCO2	Pf growth 96h inconclusive, CHX counter 38.5
CC(C)(C)OC(=O)C[C@@H]1C/C=C\C[C@@H](CC(=O)N[C@H](CO)Cc2ccccc2)C(=O)N2CCC[C@H]2COC1=O	none (no result: Pf growth 48h, Shiga toxin inh, Pf growth 96h, CHX counter)
CC(NS(=O)(=O)c1cccc(Cl)c1F)[C@H](O)c1ccccc1 (stereo partly drawn)	none (no result: Pf growth 48h, Shiga toxin inh, Pf growth 96h, CHX counter, HCV inhibitor)
COc1ccccc1CNS(=O)(=O)CCNCc1ccco1	none (no result: Pf growth 48h, Shiga toxin inh, Pf growth 96h, CHX counter)
COC(=O)c1ccc(=O)c2nc3/c(=C/O)c(O)cc(=O)c3[nH]c12	Pf growth 48h inconclusive, Pf growth 96h inconclusive, AMA1 RON2 block 1.26µM, HCV inhibitor inconclusive
CNc1nc(N)c([N+](=O)[O-])c(NC2CCCCC2)n1	Pf growth 96h inconclusive
COc1ccc(N2CCN(C(=O)COC(=O)COc3cc(C)cc(C)c3)CC2)cc1	none (no result: Shiga toxin inh, CHX counter)
C=CCNC(=S)/N=c1/ccccn1CC	none
C/C(CC(=O)Nc1ccccn1)=N\NC(=O)c1ccncc1	Pf growth 48h inconclusive (no result: AMA1 RON2 block, HCV inhibitor)
CCOc1ccc(NC(=O)CSc2nc(NS(=O)(=O)c3ccc(C)cc3)cc(=O)[nH]2)cc1	none
COc1cc(OC)cc(-c2c(C#Cc3ccsc3)c3cc(-c4ccc(C(N)=O)cc4)ccc3n2C)c1	Pf growth 48h 1.3µM, Pf growth 96h 1µM, HCV inhibitor inconclusive (no result: Shiga toxin inh, CHX counter)
Cc1c(N2CCCC2)cc2c(c1NC(=O)c1ccccc1Cl)C(C)(C)CC2(C)C	Pf growth 48h inconclusive, Pf growth 96h inconclusive, HCV inhibitor 25µM
COc1ccc(NC(=S)N2CCN(S(=O)(=O)c3ccccc3)CC2)cc1	Pf growth 96h 10µM
COC(=O)COc1ccc2c(c1)O/C(=C\c1cccc([N+](=O)[O-])c1)C2=O	none
CCCCC1=CC2=C(c3ccco3)C(=O)C(C)(OC(=O)c3ccc(OC)cc3)C(=O)C2=CN1CCN1CCOCC1 (stereo not drawn)	Pf growth 48h inconclusive, Pf growth 96h 10µM
COc1ccc(CN2CCN(C(=O)CCC(=O)Nc3nnc(C4CCCCC4)s3)CC2)cc1F	Pf growth 96h 12µM, HCV inhibitor inconclusive
Cc1cc(NC(=O)COc2coc(CN3CCN(c4ccccc4F)CC3)cc2=O)no1	Pf growth 48h inconclusive, Pf growth 96h 9.3µM (no result: Shiga toxin inh, CHX counter)
Cc1cc(N)n2nc(-c3ccccc3)cc2n1	Shiga toxin inh 89, CHX counter 60
O=C(Nc1ccc(OC(F)(F)F)cc1)Nc1cccnc1	Pf growth 48h inconclusive, Shiga toxin inh 69.5, Pf growth 96h 10.4µM, CHX counter 31.5
CC(C)(C)c1cc(C(=O)Nc2cccnc2)cc(C(=O)Nc2cccnc2)c1	Pf growth 96h 0.83µM, HCV inhibitor inconclusive (no result: Pf growth 48h)
COc1ccc(CN(C)C[C@H]2OCc3cnnn3CCCC(=O)N([C@H](C)CO)C[C@@H]2C)cc1	none (no result: Pf growth 48h, Shiga toxin inh, Pf growth 96h, CHX counter, HCV inhibitor)
CCC(C(=O)NC(C)(C)C)N(Cc1ccc(F)cc1)C(=O)c1snc(C(N)=O)c1N (stereo not drawn)	none (no result: Shiga toxin inh)
CNC(=O)c1c(NC(=O)c2ccc(S(=O)(=O)N3CCCc4ccccc43)cc2)sc2c1CCN(C)C2	Pf growth 48h inconclusive, Pf growth 96h inconclusive, HCV inhibitor inconclusive
CC(C)CC(NC(=O)C(NC(=O)C1OC2OC(C)(C)OC2C2OC(C)(C)OC12)C(C)C)C(=O)O (stereo not drawn)	none
Cc1cc2nc(/N=C(\N)NC(=O)C(C)C)nc(C)c2cc1C	Pf growth 48h 2.62µM, Pf growth 96h 2.62µM, HCV inhibitor 11.2µM
CCOC(=O)N1CCC(NC(=O)c2cccn3c(=O)c4cc(Br)ccc4nc23)CC1	Pf growth 48h 2.6µM
Cc1oc(-c2cc3c(cc2Cl)OCO3)nc1CN1CCCC(C(=O)N2CCOCC2)C1 (stereo not drawn)	Pf growth 96h inconclusive
O=C(NCC1CCCO1)C1CCN(C2CCN(CCCC3CCCC3)CC2)CC1 (stereo not drawn)	Pf growth 48h inconclusive, Pf growth 96h inconclusive, HCV inhibitor 10µM
COc1ccc2nc(SC(C)C(=O)NCC(=O)Nc3ccc(F)c(F)c3F)[nH]c2c1 (stereo not drawn)	Pf growth 48h inconclusive (no result: Shiga toxin inh, CHX counter)

Assay outcomes deposited in PubChem BioAssay by National Center for Advancing Translational Sciences (NCATS).
